Screens from PubChem BioAssay.
Rows were chosen to be rich in hits. Some 2.3% of all compounds tested hit in one or more screens of this group.
HTT aggregate – qHTS Multiplex Assay to Identify Dual Action Probes in a Cell Model of Huntington: Aggregate Formation (GFP) | 1.1% of 220,000 active | Potency, µM (titrated, usually from 46.1 µM), for the others: top-dose activity change, negative = inhibition, hits mostly inhibitors | PC12 HttQ103-GFP aggregates, Acumen cytometry, 40 h; note: potency is the fitted concentration of half-maximal effect; % is set by controls: 0 for no effect and ±100 for the full control effect; nearly all actives have a fitted effect of over 60% in size
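Quantitative HTS on tebufenozide-induced (100 nM) PC12 cells stably expressing polyQ103 Huntingtin exon 1–GFP. Reduction of bright GFP aggregates, detected by laser scanning cytometry after lysis, identified actives across the titration.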
Coupling enz – qHTS Assay for Inhibitors of Fructose-1,6-bisphosphate Aldolase from Giardia Lamblia: Coupling assay counterscreen; activity change, negative = inhibition, % at 58.2 µM, hits read low; 0.67% of 290,000 active; coupling enzyme system counterscreen, AmpLite Red fluorescence; AID 2472, 2010; in the data active = activity change below about -30%; note: % is set by controls: 0 for no effect and ±100 for the full control effect
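Counterscreen of the coupled detection system alone, without aldolase: glyceraldehyde-3-phosphate coupling enzymes plus AmpLite Red readout. Compounds at 57.5 uM final, 10 min RT preincubation, 20 min RT reaction, fluorescence 525/598 nm.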
VDR inhibitor – Inhibitors of the vitamin D receptor (VDR): qHTS. 0.93% of 400,000 active. VDR-SRC2-3 peptide fluorescence polarization, 2 h. Vitamin D3 receptor (Homo sapiens), P11473. Potency, µM, without a hit: max response, negative = inhibition, actives largely listed as inhibitors. AID 504847, 2011; note: potency is the fitted concentration of half-maximal effect; % is set by controls: 0 for no effect and ±100 for the full control effect
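FP read-out; VDR + SRC2-3 coactivator peptide; 23 nl compound by pintool; 2 h RT incubation; reagents held at 4 deg C, protected from light.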
JMJD2E inh – qHTS Assay for Inhibitors of Human Jumonji Domain Containing 2E (JMJD2E); 1.6% of 230,000 active; AID 2147, 2009; JMJD2E catalytic domain, FDH-coupled NADH fluorescence (FDH is formaldehyde dehydrogenase); Potency, µM (highest dose often 57.1 µM), for the others: at the top dose activity change, negative = inhibition, actives largely listed as inhibitors; active = well fitted inhibition curve with a large enough effect, not every such curve was filed as active; inconclusive = small, poorly fitted or top-dose-only effect, or another doubt; inactive = no such curve, though single readings can be large or run the other way;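 note: potency is the fitted concentration of half-maximal effect; 0% = wells with enzyme and -100% = buffer wells without enzyme; nearly all actives have a fitted effect of over 50% in size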
RGS12 GoLoco inh – qHTS Assay for Inhibitors of RGS12 GoLoco Motif Activity (Red Fluorophore); Guanine nucleotide-binding protein G(i) subunit alpha-1 (Homo sapiens), P63096; Gai1:RGS12 GoLoco peptide FP, rhodamine, 10 min; Potency, µM (titrated, usually from 61.6 µM), inactives show at the highest dose activity, negative = inhibition, usual class: inhibitors; 0.44% of 230,000 active; AID 880, 2007; active = well fitted inhibition curve with a large enough effect, not every such curve was filed as active; inactive = no such curve, though single readings can be large or run the other way; note: potency is the fitted concentration of half-maximal effect; % is set by controls: 0 for no effect and ±100 for the full control effect; nearly all actives have a fitted effect of over 30% in size
Target sequence (P63096 whole entry, looked up): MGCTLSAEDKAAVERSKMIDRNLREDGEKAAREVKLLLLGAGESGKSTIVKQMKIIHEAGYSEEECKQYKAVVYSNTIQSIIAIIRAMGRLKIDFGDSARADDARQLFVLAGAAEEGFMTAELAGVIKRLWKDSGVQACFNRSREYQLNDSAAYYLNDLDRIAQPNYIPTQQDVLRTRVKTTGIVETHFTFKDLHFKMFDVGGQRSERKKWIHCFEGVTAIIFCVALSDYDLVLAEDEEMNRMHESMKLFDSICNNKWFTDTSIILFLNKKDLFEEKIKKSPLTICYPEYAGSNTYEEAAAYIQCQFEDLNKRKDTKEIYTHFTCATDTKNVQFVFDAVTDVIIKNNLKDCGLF
HTT cytoprotect – qHTS Multiplex Assay to Identify Dual Action Probes in a Cell Model of Huntington: Cytoprotection (ATP); PC12 HTT-Q103 induced, cytoprotection, ATP luminescence, 40 h; Potency, µM (highest dose often 56.4 µM), for the others: cytoprotection (ATP increase), most hits filed as activators; 0.14% of 230,000 active; note: potency is the fitted concentration of half-maximal effect; % of control where 0% means no effect; nearly all actives have a fitted effect of over 45% in size
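PC12 cells stably carrying ecdysone-inducible Htt exon 1 (Q103)–GFP were induced with 100 nM tebufenozide (final) alongside library compounds in a dose series. Cytoprotection was scored as retained ATP by ATPlite luminescence.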
Active calls of the source: *; ? = inconclusive; / = no result given; ! = not active in a repeat; [ ] = another dose, or the depositor's remark. Unless noted, calls come from the whole dose curve; as a rule, active = well fitted curve in the direction sought with a large enough effect; inconclusive = small, poorly fitted or top-dose-only effect, or another doubt; inactive = no such curve, though single readings can be large; an effect the other way counts as inactive or inconclusive.

SMILES | HTT aggregate | Coupling enz | VDR inhibitor | JMJD2E inh | RGS12 GoLoco inh | HTT cytoprotect
CC(=O)CSc1nnc2cc(C)c3ccccc3n12 | 18% | -3 | -8% | ? | 3% | -4%[10 µM]
O=C(CCCSCCCC(=O)NN=Cc1ccccc1)NN=Cc1ccccc1 | / | / | 1% | / | / | /
Cc1ccccc1CC1(CO)CCCN(C(=O)c2ccc3ncccc3c2)C1 (centres undefined) | -10%[9.22 µM] | 0 | 40µM* | 15% | 13% | -9%[10 µM]
CC1C/C(=C/c2ccco2)C(=O)/C(=C/c2ccco2)C1 (centres undefined) | ? | -5 | / | 25% | 17% | /
CN(C)/C=C/C(=O)c1ncc(C(F)(F)F)cc1Cl | -13% | 0 | -10% | -7% | 10% | 11%[10 µM]
CO[C@H]1/C=C/O[C@@]2(C)Oc3c(C)c(O)c4c(O)c(c5c(c4c3C2=O)NC2(CCN(CC(C)C)CC2)N=5)=NC(=O)/C(C)=C\C=C\[C@H](C)[C@H](O)[C@@H](C)[C@@H](O)[C@@H](C)[C@H](OC(C)=O)[C@@H]1C | -31% | / | 40µM*! | / | -2% | -76%
O=c1[nH]c2ccc(Cl)cc2c(-c2ccccc2)c1SC(=S)N1CCOCC1 | ? | 1 | 89µM* | -8% | 5% | -51%
O=C(c1ccncc1)N1CCC2(CC1)CCN(c1cccc(-c3ccccc3)c1)CC2 | / | 2 | ? | / | 7% | 24%
O=C(O)c1ccc2c(=O)n(Cc3ccccc3)c(SCc3ccc([N+](=O)[O-])cc3)nc2c1 | / | 21 | 79µM* | / | / | /
Cc1ccc(OCC(=O)NCCCNC(=O)c2ccco2)cc1 | / | 9 | -11% | / | / | /
Oc1cccc(C=NCc2ccccc2)c1O | -1% | -37* | ? | 13µM* | 66% | -16%
CCCSC1=NC2(CCN(C(=O)NC3CCCCC3)CC2)N=C1c1ccc(C)cc1 | / | / | -1% | / | / | /
Cc1cc(NC(=O)C(C)SCC(=O)OCc2ccc([N+](=O)[O-])cc2)no1 (centres undefined) | / | / | -4% | / | / | /
Cc1cc(C)cc(-n2ccnc2SCC(=O)Nc2ccc(C)c(Cl)c2)c1 | / | / | 9% | / | / | /
CC(C)CCC(O)(CCC(C)C)C(=O)NN1CCCCC1 | -25% | -7 | -1% | -4% | -15% | 11%[10 µM]
Cc1cc(NO)c(C(C)C)cc1N=O | 3.2µM* | -1 | -1% | -1% | -5% | -74%[10 µM]
S=c1nc(-c2ccc(Cl)cc2)[nH][nH]1 | -4%[9.22 µM] | 6 | -29% | ? | 1% | 3%[10 µM]
CCN1CCN(C(=O)C(C)Nc2cc(Cl)c(OC)cc2OC)CC1 (centres undefined) | 9% | -43* | -6% | ? | -42% | -45%
CCc1ccccc1NC(=O)Cn1c(=O)n(Cc2ccccc2)c(=O)c2c(C)c(C(=O)N(C)C)sc21 | / | / | 3% | / | / | /
Cc1sc2cc(-c3cccc([N+](=O)[O-])c3)c(-c3cccc([N+](=O)[O-])c3)c[n+]2c1C | 16% | -1 | -5% | 10% | -3% | 4%[10 µM]
O=C1CS(=O)(=O)N(Cc2ccc(F)cc2)c2ccccc21 | / | / | 79µM* | / | / | /
O=S(=O)(c1ccccc1)N1CCCc2ccccc21 | / | -8 | / | / | / | /
O=C(/C=C/c1ccccc1Cl)c1ccccc(=O)c1O | ? | 2 | 28µM* | 14µM* | 17% | /
CCNC(=O)N1c2ccc(OC)cc2C(C)=CC1(C)C | 8% | -40* | 14% | ? | -5% | -3%
CC(=O)C1=C(C)OC(N)=C(C#N)C1c1cc2cccc(C)c2nc1Cl (centres undefined) | 9% | -34* | -3% | ? | 17% | -6%
SMILES | HTT aggregate | Coupling enz | VDR inhibitor | JMJD2E inh | RGS12 GoLoco inh | HTT cytoprotect
NC(Cc1ccc(Cl)cc1)C(=O)O (centres undefined) | -4% | 0 | 2% | -5% | -11% | 25%
CCCc1cc(OC)c2c(c1)OCO2 | / | -1 | ? | -28% | 6% | -3%
COc1cccc(N2C(=O)c3ccncc3C2=O)c1 | 10% | 1 | 2% | -18% | 4% | -9%
C#CCCCCCCC#CCN(C)C | 2% | 4 | -18% | 16µM* | -8% | /
CCCCc1nc2c(c3c1C[C@H](C)OC3)CN(C(=O)NCCc1c[nH]c3ccccc13)CC2 | / | 4 | / | 2%[11.4 µM] | 7%[14.2 µM] | 25%[10 µM]
c1ccc2c(C3CCO3)cccc2c1 (centres undefined) | / | / | -15% | / | / | /
